An excerpt weighted towards active compounds, which were near 3.9% of everything screened.
HIF act – HIF pathway transcriptional activation | U2OS HRE-luciferase reporter, luminescence; normalized: DMSO 0%, desferrioxamine 100% | activation, % at 7.5 µM (by protocol) | hit rate 0.32% among 300,000;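 active = mean activation of at least 10% of the iron chelator positive control signal, with at least half of replicates also reaching 10%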
PLC-gamma1 inh – inhibitors of human phospholipase C gamma1; P19174; purified PLC-gamma1, fluorogenic substrate, fluorescence; inhibition, % at 12.2 µM; hit rate 0.84% among 370,000; in the data active = inhibition above about 9.5%
AHR activator – human AHR activation; P35869; AHR-responsive luciferase reporter cells, luminescence; activation, % at 5 µM; hit rate 2.5% among 320,000; AID 2796; in the data active = activation above about 47%
PLC-beta3 inh – PLC-beta3 (human) inhibition, primary screen; Q01970; Purified PLC-beta3, fluorogenic substrate, fluorescence; inhibition, % at 12.2 µM; hit rate 0.18% among 370,000; AID 720704
Target sequence (Q01970 whole entry, looked up): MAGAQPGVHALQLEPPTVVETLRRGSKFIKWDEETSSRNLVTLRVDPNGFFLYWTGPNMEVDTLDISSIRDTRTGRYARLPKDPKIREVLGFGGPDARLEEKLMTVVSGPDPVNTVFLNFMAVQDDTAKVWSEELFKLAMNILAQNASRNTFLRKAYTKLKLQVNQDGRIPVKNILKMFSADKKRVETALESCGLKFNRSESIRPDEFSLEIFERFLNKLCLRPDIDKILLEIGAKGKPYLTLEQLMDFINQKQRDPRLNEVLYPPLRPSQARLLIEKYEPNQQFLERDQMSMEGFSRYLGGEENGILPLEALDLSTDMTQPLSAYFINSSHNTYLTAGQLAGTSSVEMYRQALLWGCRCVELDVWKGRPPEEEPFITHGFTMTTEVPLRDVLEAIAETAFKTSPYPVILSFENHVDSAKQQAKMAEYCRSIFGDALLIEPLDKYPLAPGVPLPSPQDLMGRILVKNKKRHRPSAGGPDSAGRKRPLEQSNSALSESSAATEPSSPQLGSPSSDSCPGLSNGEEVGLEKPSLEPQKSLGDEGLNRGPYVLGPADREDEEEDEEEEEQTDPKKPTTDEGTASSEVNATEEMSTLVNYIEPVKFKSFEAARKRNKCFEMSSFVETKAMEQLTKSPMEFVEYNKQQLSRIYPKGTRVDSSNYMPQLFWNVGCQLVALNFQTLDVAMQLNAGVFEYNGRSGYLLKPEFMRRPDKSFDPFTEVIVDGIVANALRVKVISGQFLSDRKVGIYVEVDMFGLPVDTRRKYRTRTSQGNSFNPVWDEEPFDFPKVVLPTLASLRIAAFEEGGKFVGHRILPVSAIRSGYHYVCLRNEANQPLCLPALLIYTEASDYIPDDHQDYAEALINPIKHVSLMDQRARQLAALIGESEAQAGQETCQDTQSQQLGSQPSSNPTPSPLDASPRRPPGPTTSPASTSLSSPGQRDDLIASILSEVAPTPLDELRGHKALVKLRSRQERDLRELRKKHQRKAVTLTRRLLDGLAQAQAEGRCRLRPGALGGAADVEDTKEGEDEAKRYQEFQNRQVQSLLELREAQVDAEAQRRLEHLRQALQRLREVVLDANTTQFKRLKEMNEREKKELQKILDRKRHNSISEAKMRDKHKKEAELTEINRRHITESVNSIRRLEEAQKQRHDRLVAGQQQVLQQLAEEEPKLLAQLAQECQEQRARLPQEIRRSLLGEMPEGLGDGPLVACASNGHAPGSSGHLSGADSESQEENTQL
CR mimetic SO – yeast age-related superoxide inhibition as caloric restriction mimetic; superoxide response (% of plate mean), % at 10 µM; hit rate 0.18% among 330,000; S. cerevisiae aged cells, superoxide DHE fluorescence; stronger effect = lower value; AID 2690;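 active = superoxide response under a set limit, about three screen SD below normal, cut at about 65% in these data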;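 note: yeast aged for seven days with compound at 30 °C before DHE staining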
HGIII-sPLA2 inh – Inhibits HGIII-sPLA2 liposome hydrolysis, primary screen; Q9NZ20; QFRET BODIPY PC-A2 liposome hydrolysis, fluorescence; inhibition, % at 12.2 µM; hit rate 0.56% among 370,000;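 active = inhibition above mean plus 3 SD of compounds lying within the high and low control bounds, cut at about 19% in these data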
PLCgamma1 ctr – inhibits human PLC-gamma1 in PLC-beta3 counter-screen; inhibition, % at 12.3 µM; purified PLC-gamma1, fluorogenic substrate, fluorescence; hit rate 3.1% among 3,300; shares compounds with PLC-gamma1 inh; AID 743258; in the data active = inhibition above about 9.5%
PLCbeta3 conf – human PLC-beta3 inhibition, confirmation | AID 743261 | inhibition, % at 12.3 µM | purified PLC-beta3, fluorogenic substrate fluorescence | shares compounds with PLC-gamma1 inh | hit rate 1% among 3,300
A number is an active result; . = inactive; / = no result given. Cut-off read from the data, not from the text of the source, unless noted: active = inhibition above about 11%; inactive = the rest.

SMILES | HIF act | PLC-gamma1 inh | AHR activator | PLC-beta3 inh | CR mimetic SO | HGIII-sPLA2 inh | PLCgamma1 ctr | PLCbeta3 conf
COc1ccccc1/C=C/C(=O)OCCN1C(=O)c2ccccc2C1=O | . | 11 | . | . | . | . | . | .
CCCOc1ccc(/C=N\NC(=O)CCc2n[nH]c(=O)[nH]c2=O)cc1OC | . | 11 | . | 13 | . | . | . | .
CCCCNC(=O)NC12CC3CC(CC(C3)C1)C2 | . | . | . | . | . | . | / | /
Cc1ccc(-n2c(C)cc(/C=N/NC(=O)CC3(C)OCCO3)c2C)c(C)c1 | . | . | . | . | . | . | / | /
Cc1nc(C(F)(F)F)ccc1C(=O)N1CCCCCC1(C)C(=O)NCC(C)C (stereo not given) | / | 16 | / | . | / | . | . | .
O=C(CN1C(=O)S/C(=C/c2cccn2-c2ccc(O)cc2)C1=O)N1CCCC1 | . | . | . | . | . | . | / | /
O=C(CSc1nncn1-c1ccccc1)NC1CCCc2ccccc21 (stereo not given) | . | . | . | . | . | . | / | /
O=C1OC(Cc2ccccc2)(c2ccccc2)c2ccccc21 (stereo not given) | / | 11 | / | 11 | / | . | . | .
COc1ccc(OC)c(NC(=O)COc2coc(CN3CCCc4ccccc43)cc2=O)c1 | . | 17.3 | . | . | . | . | . | .
COc1ccc(NC(=O)c2ccc(NC(=O)c3ccco3)cc2)c(OC)c1 | . | . | . | . | . | . | / | /
O=C(Cn1nc(C(F)(F)F)c2c1CCCC2)N1CCOCC1 | . | 9.6 | . | . | . | . | . | .
Cc1cc2nc(CCN(Cc3cccnc3)C(=S)Nc3ccc(F)cc3)[nH]c2cc1C | . | 12.1 | . | . | . | . | . | .
Cc1csc2c(NCCCN3CCOCC3)ncnc12 | . | 13 | . | . | . | . | . | .
CCOc1ccc2oc(C(=O)NCC(c3ccco3)N(C)C)c(C)c2c1 (stereo not given) | / | . | / | . | / | . | / | /
COC(=O)c1ccc(C(c2c(C)n(C)n(-c3ccccc3)c2=O)c2c(C)n(C)n(-c3ccccc3)c2=O)cc1 | . | 12 | . | . | . | . | . | .
S=c1[nH]nc(-c2cccnc2)n1/N=C/c1ccccc1 | . | . | . | . | . | . | / | /
Cc1ccc(S(=O)(=O)N(C)CCCC(=O)N2CCOCC2)cc1 | . | . | . | . | . | . | / | /
CN(Cc1ccc(Cl)c(Cl)c1)C(=O)C1=CC=CN2CCS(=O)(=O)N=C12 | / | . | . | . | . | . | / | /
N/C(=N\OC(=O)c1cccc2ccccc12)c1cccc([N+](=O)[O-])c1 | . | . | . | . | . | . | / | /
CCOC(=O)c1c(S(=O)(=O)N(C)C2CCCCC2)c(C)n(C)c1C | . | 9.9 | . | . | . | . | . | .
C[C@H]1[C@@H](OC(=O)NCc2ccccc2Cl)CC[C@@]23CCCN2C(=O)CCC[C@@H]13 | / | . | / | . | / | . | / | /
Cc1cccc(N(CC(=O)NC2CC3CCC2C3)S(=O)(=O)c2ccccc2)c1 (stereo not given) | . | . | . | . | . | . | / | /
O=C(Nc1ccc(F)cc1F)c1cccn1-c1ncc(C(F)(F)F)cc1Cl | . | . | . | . | . | . | / | /
O=c1cc(SCc2ccccc2)nc[nH]1 | / | 12.2 | / | . | / | . | . | .
COCCn1c(SCC(=O)N2CCCC2)nc2c(c1=O)SCC2 | / | . | / | 11 | / | . | . | .
SMILES | HIF act | PLC-gamma1 inh | AHR activator | PLC-beta3 inh | CR mimetic SO | HGIII-sPLA2 inh | PLCgamma1 ctr | PLCbeta3 conf
O=C(Cc1n[nH]c(=O)c2ccccc12)Nc1cc(Cl)ccc1-n1cncn1 | . | . | . | . | . | . | / | /
Cc1cc(N)n(-c2ccc([N+](=O)[O-])cc2)n1 | . | 12 | . | . | . | . | . | .
CC(C)c1ccc(S(=O)(=O)N2CCN(C(=O)CCNS(=O)(=O)c3ccccc3F)CC2)cc1 | . | 18 | . | . | . | . | . | .
CCOc1cc(/C=N\NC(=O)c2ccc(C)nc2)cc([N+](=O)[O-])c1O | . | . | . | . | . | . | / | /
O=C(c1ccc([N+](=O)[O-])cc1)N(Cc1ccccc1)Cc1ccccc1 | / | 10 | / | . | / | . | . | .
Nc1cc(-c2ccc(Cl)cc2)nn1S(=O)(=O)c1cccc2nsnc12 | . | . | . | . | . | . | / | /
NS(=O)(=O)c1ccccc1 | . | 15.4 | . | 11.2 | . | . | . | .
Cc1ccc2c(c1)N(CCC(=O)NC1CCCCC1C)C(=O)CO2 (stereo not given) | . | . | . | . | . | . | / | /
COc1ccccc1CNC(=O)Cn1nnnc1CN(C)C(C)C | . | . | . | . | . | . | / | /
CN(Cc1cccc(Cl)c1Cl)C(=O)CCNC(=O)c1ccco1 | / | 12 | . | . | . | . | . | .
CC(=O)c1ccccc1OC(=O)CCN1C(=O)C2C3C=CC(C4CC34)C2C1=O (stereo not given) | . | 10 | . | . | . | . | . | .
CC(C)(C)c1ccc(-c2nc(C#N)c(NCCCn3ccnc3)o2)cc1 | . | . | . | . | . | . | / | /
Cc1ccc(C(=O)CCC(=O)Nc2ccc(Cl)c(S(=O)(=O)Nc3cccc(Cl)c3)c2)cc1 | . | 10.7 | . | . | . | . | . | .
Cc1csc2ncc(C(=O)Nc3ccc4c(c3)OCCO4)c(=O)n12 | . | . | . | . | . | . | / | /
CCCC(=O)Nc1ccc(Cl)c(NC(=O)c2ccco2)c1 | / | . | . | . | . | . | / | /
O=C(CSc1ccc(Br)c2cccc(Cl)c12)Nc1ccc(S(=O)(=O)Nc2nccs2)cc1 | . | 11 | . | . | . | . | . | .
CCc1cccc(NC(=O)CN(c2ccc(OC)cc2)S(=O)(=O)c2c(C)n[nH]c2C)c1 | . | 14 | . | 11 | . | . | 16 | 13
O=C(NC(=S)Nc1ccc(S(=O)(=O)Nc2nccs2)cc1)c1ccc(F)c(F)c1 | . | 14 | . | . | . | . | . | .
CCO[C@H]1OC(C(=O)N2CCN(C)CC2)=C[C@@H](c2ccc3c(c2)OCO3)[C@@H]1CCCO | . | . | . | 20 | . | . | . | .
O=C(O)c1cc([N+](=O)[O-])ccc1-c1ccc([N+](=O)[O-])cc1C(=O)O | / | 20 | / | 12 | / | . | . | .
COC(=O)C[C@@H]1C[C@H]2c3cc(NS(C)(=O)=O)ccc3O[C@H]2[C@H](CO)O1 | / | . | / | . | / | . | / | /
C[C@H]1C2CC(OC(=O)Nc3ccccc3C(F)(F)F)C(C2)[C@H]2CCCCN21 (stereo not given in full) | / | . | / | . | / | . | / | /
CCN(CC)S(=O)(=O)c1cc([N+](=O)[O-])ccc1NNC(=O)Nc1ccc(F)cc1 | . | . | . | . | . | . | / | /

Screening data as filed in PubChem BioAssay.
